# Tests used:
# Experiment in all cases: PBM binding z-score (relative to random genomic background probes); higher = stronger binding; sequences stand for … in GC…GCGATTGACAGCGTAGAATGAAGG
# [1] = system: RARb homodimer (NR concentration 270 nM)
# Summary of the method: (§1)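 Random background probes are the reference for binding z-scores. These scores derive from regression-normalized fluorescence on custom Agilent 4×180K protein-binding microarrays incubated 1 h with ligand-free nuclear receptor dimers. Binding was detected with antibodies against each partner (one per run).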
# [2] = system: RARg:RXRa (NR concentration 270 nM, RXRa partner concentration 90 nM)
# Summary of the method: as §1
# [3] = system: RARg homodimer (NR concentration 270 nM)
# Summary of the method: as §1
# [4] = system: RXRa DBDmut IVT, anti-RXR (DBD mutation: RXRa K156A/R161A, NR concentration 90 nM)
# Summary of the method: as §1
# [5] = system: RXRa homodimer (NR concentration 180 nM)
# Summary of the method: as §1
# [6] = system: THRa:RXRa (NR concentration 90 nM, RXRa partner concentration 90 nM)
# Summary of the method: as §1
# [7] = system: THRa homodimer (NR concentration 90 nM)
# Summary of the method: as §1
# [8] = system: VDR:RXRa (NR concentration 270 nM, RXRa partner concentration 90 nM)
# Summary of the method: as §1
# [9] = system: VDR homodimer (NR concentration 270 nM)
# Summary of the method: as §1
Sequence,PBM binding z-score [1],PBM binding z-score [2],PBM binding z-score [3],PBM binding z-score [4],PBM binding z-score [5],PBM binding z-score [6],PBM binding z-score [7],PBM binding z-score [8],PBM binding z-score [9]
TCTGCTAGGTCAATGATGGTCAGCTAATCTGCTA,2.75,3.45,4.62,1.11,1.89,2.59,0.321,1.32,-0.294
AAATGTAGGTTAGCTGGGGTCATTCAGACTAGGC,3.76,4.06,2.95,1.87,5.4,5.36,3.23,6.03,5.33
CCTACTGGGCCACCAGGTCATTGATATCAACGTT,2.62,2.19,2,-0.211,1.43,2.94,2.63,1.97,1.77
ATAGGTAGGTTAGCTGGGGTCATTCAGACTAGGC,4.09,4.35,3.5,2.2,5.46,5.2,3.51,6.28,5.44
CTTCGGAGGACAACAGGAGGTCAGAGCTGCCAGA,3.55,3.73,3.57,0.619,2.19,2.97,1.1,2.12,1.45
CGAACTATGTCAGAACAGGACAGTGAAGGATGAT,0.293,0.443,0.879,-0.123,0.167,0.953,-0.106,-0.317,0.0831
TCTCGGAGGACACGGAAGGTCAGAGCTCGACATC,3.98,3.49,4.48,0.816,2.31,3.45,1.37,1.97,1.01
CTTCCAAGGTCAAGGTCAGTGAAAGAGACTCGAA,5.12,6.79,7.26,3.07,6.55,4.54,3.64,4.87,2.79
ATCGAAAGGTCGAAGTTGAGTATACCCACCCGAA,2.55,4.07,3.83,1.9,4.79,2.01,-0.00538,3.08,1.02
GCATATAGGTAATATAAGGTGAAAGTCCGATTGT,0.859,0.463,0.731,0.683,1.07,4.5,2.32,0.397,0.0802
AGAATGATGTTAAGATCAGGGAAACAGAATACAT,-0.787,0.187,0.295,-0.58,0.00873,-0.153,-0.703,-0.114,-0.555
GGAACGAGGGCAAGTCGATAGCAGAGTTTGATGG,1.18,1.36,2,1.89,0.701,0.983,-0.0774,0.364,1.08
ATATGTAGGTTATCGGGTCTTTCAGTTTGCGCAT,1.23,0.844,0.939,0.92,1.03,1.08,1.3,3.12,1.44

# Source: the supplement of paper PMC6555819
